# Measurements as given in the supplement of paper PMC11732987, “Enantioselective OTUD7B fragment discovery through chemoproteomics screening and high-throughput optimisation” (Communications Chemistry, 2025).
# A number with no mark means an inactive call.
# What was measured:
# Test in all cases: log2 ratio of Biotin-Ahx-Ub-VS probe labelling (fragment/DMSO); higher = less target engagement (more negative = stronger competition), active = hit call of the paper (q ≤ 0.05, log2 ratio ≤ -1)
# Settings in all cases: compound concentration: 200 uM; treatment time: 3 h
# [1] = biological target: T1, ALG13 (UniProt Q9NP73)
# T1 sequence (whole entry): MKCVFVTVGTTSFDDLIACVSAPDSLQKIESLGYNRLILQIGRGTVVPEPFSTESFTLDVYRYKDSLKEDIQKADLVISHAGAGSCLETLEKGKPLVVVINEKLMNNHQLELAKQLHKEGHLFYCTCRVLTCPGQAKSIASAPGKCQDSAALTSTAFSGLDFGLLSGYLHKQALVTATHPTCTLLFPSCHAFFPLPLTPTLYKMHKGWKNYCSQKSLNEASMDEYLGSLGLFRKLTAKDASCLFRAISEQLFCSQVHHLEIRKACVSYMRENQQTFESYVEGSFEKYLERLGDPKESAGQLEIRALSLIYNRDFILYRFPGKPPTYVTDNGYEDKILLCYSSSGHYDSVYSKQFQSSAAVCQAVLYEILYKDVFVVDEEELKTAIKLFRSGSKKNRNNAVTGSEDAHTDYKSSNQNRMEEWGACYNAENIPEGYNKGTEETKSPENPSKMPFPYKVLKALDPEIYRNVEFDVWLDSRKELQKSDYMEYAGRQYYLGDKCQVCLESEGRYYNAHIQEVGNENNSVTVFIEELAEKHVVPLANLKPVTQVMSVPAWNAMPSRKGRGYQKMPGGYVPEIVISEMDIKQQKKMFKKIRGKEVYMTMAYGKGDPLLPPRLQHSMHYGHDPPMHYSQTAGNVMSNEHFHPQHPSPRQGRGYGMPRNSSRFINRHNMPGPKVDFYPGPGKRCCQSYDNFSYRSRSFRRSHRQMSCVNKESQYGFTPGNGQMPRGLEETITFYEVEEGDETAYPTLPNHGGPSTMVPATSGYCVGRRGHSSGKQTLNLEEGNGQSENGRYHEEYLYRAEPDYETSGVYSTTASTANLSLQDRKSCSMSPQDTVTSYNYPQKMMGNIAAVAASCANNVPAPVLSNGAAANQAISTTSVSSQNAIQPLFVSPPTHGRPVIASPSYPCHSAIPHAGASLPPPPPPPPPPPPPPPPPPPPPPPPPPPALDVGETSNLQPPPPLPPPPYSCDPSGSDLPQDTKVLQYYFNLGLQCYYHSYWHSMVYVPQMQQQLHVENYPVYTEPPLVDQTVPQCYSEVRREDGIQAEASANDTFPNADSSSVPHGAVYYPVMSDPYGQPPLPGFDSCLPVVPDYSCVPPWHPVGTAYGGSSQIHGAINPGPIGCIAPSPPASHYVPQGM
# Procedure, shortened: (§1)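 HEK293T lysate, 495 µg per sample in Tris/CHAPS/IGEPAL buffer with protease inhibitors, was treated in triplicate with fragment at 200 µM or vehicle for 3 h and then with Biotin-Ahx-Ub-VS at 0.5 µM final for 1 h. Labelled DUBs were NeutrAvidin-enriched, digested with LysC and trypsin, and run by diaPASEF LC-MS/MS. Spectronaut label-free quantities were global-median-normalised, and values are average log2 fragment/vehicle ratios by unpaired t-test on proteins with ≥2 unique peptides.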
# [2] = biological target: ATXN3 (UniProt P54252)
# Chain of ATXN3 (P54252 whole entry): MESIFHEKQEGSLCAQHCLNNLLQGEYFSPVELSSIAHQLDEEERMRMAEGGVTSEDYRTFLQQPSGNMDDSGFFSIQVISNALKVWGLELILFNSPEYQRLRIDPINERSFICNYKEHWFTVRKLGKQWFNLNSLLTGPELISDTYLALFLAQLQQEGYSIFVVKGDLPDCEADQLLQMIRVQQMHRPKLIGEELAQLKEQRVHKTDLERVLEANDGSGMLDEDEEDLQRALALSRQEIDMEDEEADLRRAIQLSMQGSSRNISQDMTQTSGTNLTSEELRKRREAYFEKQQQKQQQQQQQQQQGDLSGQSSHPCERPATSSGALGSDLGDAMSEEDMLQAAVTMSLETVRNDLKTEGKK
# Procedure, shortened: as §1
# [3] = biological target: T2, BAP1 (UniProt Q92560)
# T2 sequence (whole entry): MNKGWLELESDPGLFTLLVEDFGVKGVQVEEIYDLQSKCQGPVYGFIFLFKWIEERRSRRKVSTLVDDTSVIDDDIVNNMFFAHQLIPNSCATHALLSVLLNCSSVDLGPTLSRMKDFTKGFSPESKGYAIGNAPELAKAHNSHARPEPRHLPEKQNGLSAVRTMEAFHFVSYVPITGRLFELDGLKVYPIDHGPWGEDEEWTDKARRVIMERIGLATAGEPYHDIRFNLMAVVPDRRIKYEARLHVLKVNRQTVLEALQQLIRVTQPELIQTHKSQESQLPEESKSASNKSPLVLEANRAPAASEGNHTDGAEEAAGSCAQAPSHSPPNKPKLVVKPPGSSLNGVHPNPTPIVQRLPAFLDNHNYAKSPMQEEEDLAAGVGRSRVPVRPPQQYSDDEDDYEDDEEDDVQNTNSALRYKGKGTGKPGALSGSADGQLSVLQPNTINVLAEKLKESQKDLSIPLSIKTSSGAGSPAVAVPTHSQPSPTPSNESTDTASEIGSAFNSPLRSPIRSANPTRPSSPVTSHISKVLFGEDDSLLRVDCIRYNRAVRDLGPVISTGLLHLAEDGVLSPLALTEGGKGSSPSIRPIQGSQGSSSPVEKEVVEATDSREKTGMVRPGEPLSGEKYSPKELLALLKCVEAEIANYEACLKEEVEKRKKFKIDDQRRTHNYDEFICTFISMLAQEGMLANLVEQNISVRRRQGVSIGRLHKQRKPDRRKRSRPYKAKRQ
# Procedure, shortened: as §1
# [4] = biological target: EIF3F (UniProt O00303)
# Chain of EIF3F (O00303 whole entry): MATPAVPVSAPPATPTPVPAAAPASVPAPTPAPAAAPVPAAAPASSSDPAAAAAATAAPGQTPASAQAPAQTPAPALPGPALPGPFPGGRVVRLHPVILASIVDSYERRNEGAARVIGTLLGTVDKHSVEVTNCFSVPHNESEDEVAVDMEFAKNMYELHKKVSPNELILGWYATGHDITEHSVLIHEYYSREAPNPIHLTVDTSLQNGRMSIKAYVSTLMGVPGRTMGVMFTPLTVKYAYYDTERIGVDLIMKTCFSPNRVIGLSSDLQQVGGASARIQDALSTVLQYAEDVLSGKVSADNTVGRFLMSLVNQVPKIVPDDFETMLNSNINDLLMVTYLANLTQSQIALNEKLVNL
# Procedure, shortened: as §1
# [5] = biological target: EIF3H (UniProt O15372)
# Chain of EIF3H (O15372 whole entry): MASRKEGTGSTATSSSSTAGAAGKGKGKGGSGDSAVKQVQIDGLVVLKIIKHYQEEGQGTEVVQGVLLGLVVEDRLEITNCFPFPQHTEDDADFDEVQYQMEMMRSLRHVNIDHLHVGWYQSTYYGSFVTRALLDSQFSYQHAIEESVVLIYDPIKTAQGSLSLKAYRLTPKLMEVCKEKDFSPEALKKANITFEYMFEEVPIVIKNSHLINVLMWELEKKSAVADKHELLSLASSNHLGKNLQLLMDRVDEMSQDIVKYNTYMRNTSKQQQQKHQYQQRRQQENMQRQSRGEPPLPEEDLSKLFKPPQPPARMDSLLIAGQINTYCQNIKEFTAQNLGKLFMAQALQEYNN
# Procedure, shortened: as §1
# [6] = biological target: T3, FAM105A (UniProt Q9NUU6)
# T3 sequence (whole entry): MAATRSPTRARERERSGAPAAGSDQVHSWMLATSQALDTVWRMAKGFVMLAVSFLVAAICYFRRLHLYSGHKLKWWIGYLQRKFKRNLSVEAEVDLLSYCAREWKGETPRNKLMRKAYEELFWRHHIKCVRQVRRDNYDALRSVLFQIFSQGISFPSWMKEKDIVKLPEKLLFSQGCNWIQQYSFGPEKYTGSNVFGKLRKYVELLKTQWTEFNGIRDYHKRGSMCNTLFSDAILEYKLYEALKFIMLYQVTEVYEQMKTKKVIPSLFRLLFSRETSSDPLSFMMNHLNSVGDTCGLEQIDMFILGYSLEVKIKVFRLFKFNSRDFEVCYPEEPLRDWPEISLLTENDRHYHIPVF
# Procedure, shortened: as §1
# [7] = biological target: OTUB1 (UniProt Q96FW1)
# Chain of OTUB1 (Q96FW1 whole entry): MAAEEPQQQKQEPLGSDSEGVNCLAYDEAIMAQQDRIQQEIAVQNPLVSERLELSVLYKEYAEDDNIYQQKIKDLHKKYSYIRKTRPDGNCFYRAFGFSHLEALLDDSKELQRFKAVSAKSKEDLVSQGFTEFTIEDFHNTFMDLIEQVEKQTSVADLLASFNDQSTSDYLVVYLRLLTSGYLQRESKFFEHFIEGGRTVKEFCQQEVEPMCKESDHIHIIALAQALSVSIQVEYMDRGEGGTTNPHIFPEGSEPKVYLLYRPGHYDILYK
# Procedure, shortened: as §1
# [8] = biological target: T4, OTUD4 (UniProt Q01804)
# T4 sequence (whole entry): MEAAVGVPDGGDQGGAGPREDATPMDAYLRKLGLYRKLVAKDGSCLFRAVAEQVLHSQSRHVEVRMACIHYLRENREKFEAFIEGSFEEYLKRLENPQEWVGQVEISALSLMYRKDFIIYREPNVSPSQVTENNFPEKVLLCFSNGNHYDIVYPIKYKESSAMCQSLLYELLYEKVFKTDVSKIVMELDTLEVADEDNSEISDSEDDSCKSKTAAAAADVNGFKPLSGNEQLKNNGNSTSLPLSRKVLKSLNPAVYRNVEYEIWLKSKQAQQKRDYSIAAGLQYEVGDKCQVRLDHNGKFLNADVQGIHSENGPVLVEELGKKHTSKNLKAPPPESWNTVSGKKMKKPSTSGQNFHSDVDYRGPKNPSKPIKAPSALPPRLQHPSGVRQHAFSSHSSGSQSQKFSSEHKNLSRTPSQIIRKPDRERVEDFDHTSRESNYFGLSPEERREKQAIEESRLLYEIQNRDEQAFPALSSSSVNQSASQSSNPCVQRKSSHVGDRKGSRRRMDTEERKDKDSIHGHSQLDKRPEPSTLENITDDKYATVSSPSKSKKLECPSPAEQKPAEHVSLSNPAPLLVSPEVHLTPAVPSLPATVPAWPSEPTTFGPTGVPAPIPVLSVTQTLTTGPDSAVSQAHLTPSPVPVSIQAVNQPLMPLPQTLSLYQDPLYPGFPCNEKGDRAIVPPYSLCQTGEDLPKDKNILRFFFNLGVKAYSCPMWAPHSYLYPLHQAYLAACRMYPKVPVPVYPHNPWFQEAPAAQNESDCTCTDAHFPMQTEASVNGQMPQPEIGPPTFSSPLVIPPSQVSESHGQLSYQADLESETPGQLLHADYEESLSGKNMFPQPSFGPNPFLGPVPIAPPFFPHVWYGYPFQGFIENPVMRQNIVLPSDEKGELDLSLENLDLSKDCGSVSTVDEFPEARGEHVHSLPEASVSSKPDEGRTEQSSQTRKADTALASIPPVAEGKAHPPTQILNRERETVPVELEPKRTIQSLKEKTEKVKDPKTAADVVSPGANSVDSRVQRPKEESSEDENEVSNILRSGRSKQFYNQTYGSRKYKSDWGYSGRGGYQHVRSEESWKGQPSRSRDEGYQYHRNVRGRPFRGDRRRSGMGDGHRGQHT
# Procedure, shortened: as §1
# [9] = biological target: T5, OTUD5 (UniProt Q96G74)
# T5 sequence (whole entry): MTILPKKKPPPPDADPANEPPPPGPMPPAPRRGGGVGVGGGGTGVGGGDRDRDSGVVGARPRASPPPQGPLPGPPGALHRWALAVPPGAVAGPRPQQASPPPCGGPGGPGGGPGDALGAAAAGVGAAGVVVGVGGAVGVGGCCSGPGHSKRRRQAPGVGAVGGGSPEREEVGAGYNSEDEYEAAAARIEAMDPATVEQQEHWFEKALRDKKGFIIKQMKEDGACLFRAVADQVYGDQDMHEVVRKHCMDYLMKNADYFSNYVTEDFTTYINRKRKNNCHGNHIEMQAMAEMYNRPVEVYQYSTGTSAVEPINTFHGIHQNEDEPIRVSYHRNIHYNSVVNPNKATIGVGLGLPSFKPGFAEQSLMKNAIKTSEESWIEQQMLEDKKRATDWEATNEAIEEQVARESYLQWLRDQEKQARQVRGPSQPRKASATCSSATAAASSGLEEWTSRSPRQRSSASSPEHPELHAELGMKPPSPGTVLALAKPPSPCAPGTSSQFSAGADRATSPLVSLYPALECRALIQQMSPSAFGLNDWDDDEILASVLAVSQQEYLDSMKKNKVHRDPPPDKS
# Procedure, shortened: as §1
SMILES,log2 ratio of Biotin-Ahx-Ub-VS probe labelling [1],log2 ratio of Biotin-Ahx-Ub-VS probe labelling [2],log2 ratio of Biotin-Ahx-Ub-VS probe labelling [3],log2 ratio of Biotin-Ahx-Ub-VS probe labelling [4],log2 ratio of Biotin-Ahx-Ub-VS probe labelling [5],log2 ratio of Biotin-Ahx-Ub-VS probe labelling [6],log2 ratio of Biotin-Ahx-Ub-VS probe labelling [7],log2 ratio of Biotin-Ahx-Ub-VS probe labelling [8],log2 ratio of Biotin-Ahx-Ub-VS probe labelling [9]
O=C(CCl)Nc1ccccc1C(F)(F)F,0.259,-0.449,-2.61 (active),-0.519,0.185,0.257,-0.144,-0.356,-0.489
O=C(CCl)N1CCOC(CCc2ccccc2)C1 (stereo not drawn),-0.284,-0.798,-1.1 (active),-0.348,0.0677,-0.23,-0.408,-0.558,-0.502
